Nrf2 activator: activators of Nrf2 (ARE) signaling. AREc32 ARE-luciferase reporter (MCF7-derived line), luminescence, 24 h. Potency, µM (top dose mostly 46.1 µM), most hits filed as activators. 0.31% of 410,000 active; further: nearly all actives have a fitted effect of over 65% in size
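AREc32 cells carrying an ARE-driven firefly luciferase, 1000 cells/well in OPTI-MEM with 5% FBS, dosed after overnight attachment and incubated 24 hr at 37 deg C. Steady-Glo luminescence read after 30 min at RT.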
A549 viability: A549 cytotoxicity, counter-screen for Nrf2 inhibitors; A549 ARE-Fluc cells, CellTiter-Fluor viability, 18-24 h; Potency, µM (top dose mostly 46 µM), usual class: inhibitors; 0.16% of 390,000 active; AID 504648
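A549 ARE_Fluc cells in 5% FBS OPTI-MEM were exposed to compounds in concentration-response for 18-24 h at 37 deg C. Viability was read by CellTiter-Fluor fluorescence (Ex 405/Em 525) after 30 min, before the luciferase read.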
LDHA inh: LDHA (human) enzyme inhibition; purified LDHA, NADH/diaphorase-resazurin fluorescence; stronger effect = lower value; activity change, % (values are at about 110 or 230 µM); 0.15% of 480,000 active; AID 1347041; in the data active means activity change below about -30%; inconclusive means mostly about -25% to -30%
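LDH5 2 nM; NADH 0.06 mM, pyruvate 0.2 mM; 200 mM Tris pH 7.4, EDTA, Tween-20; 5 min RT. Detection: diaphorase 0.133 mg/mL + resazurin 37 µM, fluorescence ex540/em590 at 0 and 20 min; normalized to enzyme-free and DMSO wells.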
mIDH1 inhibitor: human IDH1 R132H inhibition. O75874. IDH1-R132H enzyme, NADPH consumption, diaphorase/resazurin fluorescence. Potency, µM (highest dose often 76.6 µM), most hits filed as inhibitors. 0.093% of 390,000 active; further: nearly all actives have a fitted effect of over 65% in size
Target sequence (O75874 whole entry R132H, stated change not applied): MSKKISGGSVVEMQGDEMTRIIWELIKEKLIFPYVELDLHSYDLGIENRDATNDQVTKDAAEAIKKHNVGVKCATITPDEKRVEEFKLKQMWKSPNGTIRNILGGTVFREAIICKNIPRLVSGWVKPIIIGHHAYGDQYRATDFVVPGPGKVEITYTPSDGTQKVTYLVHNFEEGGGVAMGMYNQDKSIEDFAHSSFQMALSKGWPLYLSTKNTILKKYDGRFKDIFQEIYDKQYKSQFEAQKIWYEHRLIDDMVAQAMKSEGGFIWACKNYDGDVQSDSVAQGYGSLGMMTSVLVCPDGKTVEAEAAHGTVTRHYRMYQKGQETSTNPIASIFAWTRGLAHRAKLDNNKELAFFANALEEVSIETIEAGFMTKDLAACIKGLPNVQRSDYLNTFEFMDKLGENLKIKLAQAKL
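IDH1-R132H (0.5 ug/mL) preincubated 30 min with compound, then NADPH (0.016 mM) and alpha-KG (2 mM) added; 80 min at RT, pH 7.5. Remaining NADPH coupled via diaphorase/resazurin to fluorescence (540/590 nm); concentration-response curves normalized to no-enzyme control.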
Nrf2 inh: blocks Nrf2 signaling; 2.1% of 360,000 active; AID 504444; A549 ARE-Fluc reporter, luciferase luminescence, 18-24 h; Potency, µM (highest dose often 46 µM), hits mostly inhibitors; further: nearly all actives have a fitted effect of over 60% in size
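Nrf2 activity is the BugLite luminescence, read 15 min after reagent at room temperature, following CellTiter-Fluor cytotoxicity readout (30 min, 37C). Compound titrations were applied for 18-24 h to 5000 A549 ARE_Fluc cells/well in 5% FBS OPTI-MEM.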
ALOX12 inh: blocks human arachidonate 12S-lipoxygenase. P18054. AID 1671190. Potency, µM (series often up to 108 µM), actives largely listed as inhibitors. purified 12hLO, xylenol orange hydroperoxide absorbance. 1.1% of 580,000 active
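Purified human 12hLO (150 nM final) in 25 mM Hepes, 0.01% Triton X-100, pH 7.0 was preincubated 15 min at room temperature with compound. Then 40 uM arachidonic acid was added, 30 min. Hydroperoxide was read by Fe-XO absorbance ratio 573/405 nm.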
Numbers stand for hits; – = inactive; ? = inconclusive; · = no result shown. Compounds with a hit are over-represented: about 2.7% of the library has one in this group of screens. Unless noted, the call rests on the fitted dose curve; in most records, active means well fitted curve in the direction sought with a large enough effect; inconclusive means small, poorly fitted or top-dose-only effect, or another doubt; inactive means no such curve, though single readings can be large; an effect the other way counts as inactive or inconclusive.

SMILES | Nrf2 activator | A549 viability | LDHA inh | mIDH1 inhibitor | Nrf2 inh | ALOX12 inh
Cc1nc2cc(-c3ccccc3)sc2c(=O)n1N | – | – | – | – | 4.1µM | –
COc1ccc(C(NC(=O)/C=C\c2ccco2)c2ccc(OC)c(OC)c2)cc1 (stereo not drawn) | – | – | – | – | – | 32µM
O=C1C(=C(I)I)c2ccccc2-c2ccccc21 | – | – | – | – | – | 5.6µM
O=S(=O)(C/C(=C/CO)S(=O)(=O)c1ccccc1)c1ccccc1 | ? | 16.4µM | – | – | ? | –
CC(C)(C)S(=O)N1Cc2cc(C(=O)N3CCOCC3)nc(-c3cccc(Br)c3)c2[C@@H]1CCO (stereo partly drawn) | – | · | – | · | · | 5µM
Cc1ccc(-c2nn3c(-c4ccc(C)cc4)nnc3c3ccccc23)cc1 | – | – | – | ? | – | –
COc1ccc(OCc2nnc(SCC(=O)NC3CC3)n2C)cc1 | – | – | – | – | – | –
CC(C)C(=O)Nc1ccc2oc(-c3cncc(Br)c3)nc2c1 | · | · | – | · | · | –
CSc1nc(-c2ccc(C)cc2)[nH]c1S(=O)(=O)c1ccccc1 | – | – | – | – | 18µM | ?
COc1ccc(CCC(=O)Nc2ccc3c(c2)NC(=O)C(C)O3)cc1OC (stereo not drawn) | · | · | – | · | · | –
CCCn1c(NC(=O)c2ccc([N+](=O)[O-])o2)nc2ccccc21 | 13µM | – | – | – | – | –
CC(C)C[C@H](NC(=O)c1nc[nH]c1C(=O)N[C@@H](CC(C)C)C(=O)OC(C)(C)C)C(=O)OC(C)(C)C | – | ? | – | – | 26µM | –
Cc1ccc(/C=C2\Sc3ccccc3C2=O)s1 | 11µM | – | – | – | – | –
CCc1cc(C(=O)c2ccc(OC)cc2)c(NC(=O)CN2CCCCC2)s1 | – | – | – | – | – | –
Cc1ccc(S(=O)(=O)N2CCN(CCNC(=O)c3ccc(S(=O)(=O)N(C)C)cc3)CC2)cc1 | · | · | – | · | · | ?
O=C(/C=C/c1cccc(F)c1)Nc1nccs1 | 10µM | – | – | – | ? | –
Cc1cc(Nc2cccc(C(F)(F)F)c2)nc2ccc(NC(=O)c3cccnc3)cc12 | – | ? | – | – | 20.6µM | –
Cc1cccc(C)c1NC(=O)Cn1cnc2c1c(=O)n(C)c(=O)n2C | · | · | – | · | · | ?
Cc1cc(C(=O)N/N=C/c2ccc([N+](=O)[O-])s2)c2ccccc2n1 | – | ? | – | – | ? | –
O=C1NCc2ccccc2CC12CCN(Cc1ccc(Cl)cc1)C2 (stereo not drawn) | · | · | · | · | · | 22.4µM
COc1ccc(OCC(=O)NC(=S)NNC(=O)COc2ccc(Br)cc2Cl)cc1 | – | – | – | – | – | 14µM
COC(=O)C1=C(C)N(Cc2ccc(Cl)cc2)C(=S)NC1c1ccc(Cl)cc1 (stereo not drawn) | · | · | · | · | · | 32µM
C=CCOc1ccccc1CN(C(=O)CCl)c1ccc2c(c1)OCO2 | 22µM | – | – | – | – | ?
S=C(NCc1ccccc1)Nc1ccc(Cl)c(Cl)c1 | · | · | – | · | · | ?
Cc1cc(C)c2c(CN3CCCCC3)cc(=O)oc2c1 | – | – | – | – | – | –
SMILES | Nrf2 activator | A549 viability | LDHA inh | mIDH1 inhibitor | Nrf2 inh | ALOX12 inh
CCOC(=O)C(N)c1ccc(Cl)cc1 (stereo not drawn) | · | · | – | · | · | –
CSc1nc(N)nc2c1ncn2CC(=O)NCCCc1ccccc1 | – | – | – | – | ? | –
Cc1csc2nc(-c3cccc(NS(=O)(=O)c4cccs4)c3)cn12 | · | · | – | · | · | ?
O=[N+]([O-])c1ccc(NS(=O)(=O)c2ccc(I)s2)c([N+](=O)[O-])c1 | · | · | – | · | · | 15.8µM
COc1ccc(-c2cc(C(=O)Nc3c(C)nn(Cc4ccc(Cl)cc4)c3C)no2)cc1 | – | ? | – | – | ? | –
O=C(Nc1ccc(F)cc1)c1nc2ccccc2nc1N1CCCCC1 | · | · | – | · | · | ?
Cc1nc2sc3c(O)cc(=O)[nH]c3c2c(C)c1C | – | – | – | – | – | –
CSc1ccc(/C=C(/C#N)C(=O)NC(C)C)cc1 | · | · | – | · | · | –
Cc1ccc(C)n1C1C(=O)N(Cc2ccc(C(C)C)cc2)c2c(F)cccc21 (stereo not drawn) | · | · | · | · | · | 32µM
Cn1nnnc1Sc1ncnc2scc(-c3cccc(S(C)(=O)=O)c3)c12 | – | ? | – | · | 8.2µM | –
CC1C(=O)NN=C1C(=O)N/N=C\C(Br)=C\c1ccccc1 (stereo not drawn) | 11µM | – | – | – | ? | –
CC(C)CNC(=S)Nc1cccc(Cl)c1 | · | · | – | · | · | ?
COC(=O)c1ccc(NC(=S)NCCO)cc1 | · | · | – | · | · | –
CC(=O)N1CCc2cc(S(=O)(=O)NC3CCCc4ccccc43)ccc21 (stereo not drawn) | – | – | – | – | 6.3µM | –
CCCCn1c(=O)[nH]c(=O)c2c1nc(CNc1cc(F)ccc1C)n2CC | · | · | – | · | · | ?
COC(=O)CC1C(=O)NCCN1S(=O)(=O)c1cccc(Br)c1 (stereo not drawn) | · | · | – | · | · | –
O=C(Nc1ccc(Br)cc1)c1ccc(F)c(S(=O)(=O)NCc2cccs2)c1 | – | – | – | – | 12µM | –
COc1cccc(NC(=O)c2oc3ccccc3c2NC(=O)c2cc3ccccc3o2)c1 | – | – | – | – | – | –
COc1ccc(/C=C(\CC(=O)O)c2nc3ccccc3s2)cc1O | – | – | – | – | – | –
CCc1cc(=O)n(CC(=O)Nc2ccc3c(c2)OCCO3)c(-n2nc(C)cc2C)n1 | · | · | – | · | · | –
O=C(O)c1ccccc1NC(=S)NC(=O)c1cccc2ccccc12 | – | – | – | – | – | 20µM
CCOC(=O)c1cnc2c(C)c(Cl)ccc2c1NCCCN1CCOCC1 | – | – | – | – | ? | 45µM
O=c1c(-c2ccc(Cl)cc2)coc2cc(OCCN3CCCCC3)ccc12 | · | · | – | · | · | ?
Cc1ccc(OCc2cc(C(=O)NC3CCc4ccccc43)no2)cn1 (stereo not drawn) | – | – | – | – | 13µM | –
COc1ccccc1NC(=O)Cn1c(=O)n(-c2cccc(C)c2)c(=O)c2c1cc(C)n2C | · | · | · | · | · | –

Screening results from PubChem BioAssay.
